The list is not random: actives were taken first. Their share in the collection is about 21%.
CYP2C9 activ – human CYP2C9 activators, primary screen, biochemical, luminescence; recombinant CYP2C9, luciferin-H conversion; hits give high values; factor 1 = untreated enzyme, 0 = blocked; activation factor at 5 µM; 96,000 compounds, 1.4% hits;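 active = activation factor of 2 or more for CYP2C9 at a 5 µM dose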
Target sequence (P11712 whole entry, looked up): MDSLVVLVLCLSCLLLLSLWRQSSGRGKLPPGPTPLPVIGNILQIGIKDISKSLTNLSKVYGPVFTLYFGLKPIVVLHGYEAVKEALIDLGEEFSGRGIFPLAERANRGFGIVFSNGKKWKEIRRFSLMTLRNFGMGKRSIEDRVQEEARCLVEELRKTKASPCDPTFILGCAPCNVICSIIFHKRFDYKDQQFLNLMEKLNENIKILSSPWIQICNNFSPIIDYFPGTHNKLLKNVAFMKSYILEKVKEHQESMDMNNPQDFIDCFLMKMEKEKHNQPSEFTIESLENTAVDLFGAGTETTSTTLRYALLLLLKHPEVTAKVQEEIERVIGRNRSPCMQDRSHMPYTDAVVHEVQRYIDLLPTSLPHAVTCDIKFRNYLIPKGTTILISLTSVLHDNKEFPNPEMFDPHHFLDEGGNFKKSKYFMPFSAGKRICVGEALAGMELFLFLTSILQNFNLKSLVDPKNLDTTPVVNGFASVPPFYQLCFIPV
CYP2C19 act – human CYP2C19 activators, primary screen, biochemical, luminescence; Cytochrome P450 2C19 (Homo sapiens), P33261; recombinant CYP2C19, luciferin-H EGE luminescence; hits give high values; 0 = fully inhibited enzyme, 1 = untreated enzyme; activation factor at 5 µM; 96,000 tested, under 10 active; AID 1025, 2008;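 active = activation factor of at least 2 at 5 µM in the primary screen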
CYP2C9 inhib – blockers of cytochrome P450 2C9 activity – biochemical, luminescence, ADME assay, primary screen; P11712; CYP2C9 Supersomes, luciferin-H conversion; inhibition, % at 5 µM; 96,000 compounds, 20% hits;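 active = blocking of liver enzyme CYP2C9 beyond about 50% at 5 µM, limit read from the data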
MRP resist rev – reversal of MRP1-mediated doxorubicin resistance, primary screen, H69AR cells, doxorubicin co-treatment; differential viability (reversal), % at 10 µM; 85,000 compounds, 0.04% hits; AID 602, 2007; H69AR cells + 2 uM doxorubicin, CellTiter-Glo, 72 h;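 active = viability drop by adding the cancer drug above about 55%, with treated viability meeting a 40% cutoff, limit read from the data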;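 note: larger differential means the compound sensitizes cells more to doxorubicin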
CYP2C19 inhib – blockers of cytochrome P450 2C19 activity – biochemical, luminescence, ADME assay, primary screen. P33261. CYP2C19 Supersomes, luciferin-H EGE luminescence, 30 min. 96,000 compounds, 21% hits. AID 778, 2007. inhibition, % at 5 µM;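 active = CYP2C19 inhibition above a set limit at 5 µM in the primary screen, cut at about 50% in these data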
MRP-1 activ – H69AR viability gain despite doxorubicin, primary screen, MRP-1 activator project, H69AR cells, CellTiter-Glo. viability rescue. viability increase, % at 10 µM. 140,000 compounds, 0.61% hits;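 active = viability gain under doxorubicin at or above a set limit, the compound median plus 3 SD, cut at about 4.7% in these data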;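 note: MRP-1 overexpressing cells given doxorubicin 25 µM after compound pretreatment; 18-22 h compound pretreatment then 72 h with doxorubicin before readout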
Numbers stand for hits.

`O=C(CSc1nnnn1-c1ccccc1)Nc1nsc(-c2ccccc2)n1` gave CYP2C9 activ inactive, CYP2C19 act inactive, CYP2C9 inhib inactive, MRP resist rev inactive, CYP2C19 inhib inactive and MRP-1 activ inactive.
Screening Nn1cnnc1SCC(=O)Nc1ccc(C2CCCCC2)cc1 returned CYP2C9 activ inactive, CYP2C19 act inactive, CYP2C9 inhib inactive, MRP resist rev inactive, CYP2C19 inhib inactive and MRP-1 activ inactive.
`COc1ccc(S(=O)(=O)Cc2ccc(C(=O)NCc3ccc(F)cc3)o2)cc1` gave CYP2C9 activ inactive, CYP2C19 act inactive, CYP2C9 inhib 63.6, MRP resist rev inactive, CYP2C19 inhib inactive and MRP-1 activ inactive.
For COc1ccc(NC(=O)CN(C)S(=O)(=O)c2cccs2)cc1 the results were CYP2C9 activ inactive, CYP2C19 act inactive, CYP2C9 inhib inactive, MRP resist rev inactive, CYP2C19 inhib inactive and MRP-1 activ inactive.
`CC(C)(C)n1nnnc1CN(Cc1cccnc1)Cc1ccccc1Cl` gave CYP2C9 activ inactive, CYP2C19 act inactive, CYP2C9 inhib inactive, MRP resist rev inactive, CYP2C19 inhib 88 and MRP-1 activ inactive.
`COc1ccc(CCN2C(=O)C3C4CC(C5C(C(=O)N/N=C\c6ccc(Cl)cc6)=NOC45)C3C2=O)cc1OC` (stereo unspecified) gave CYP2C9 activ inactive, CYP2C19 act inactive, CYP2C9 inhib inactive, MRP resist rev inactive, CYP2C19 inhib inactive and MRP-1 activ inactive.
For Cc1csc(NC(=O)CSc2nnc(NC(=O)COc3ccccc3)s2)n1 the results were MRP-1 activ inactive.
`Cc1cc(C(=O)CSc2n[nH]c(-c3ccccc3F)n2)c(C)n1Cc1cccs1` gave CYP2C9 activ inactive, CYP2C19 act inactive, CYP2C9 inhib 92, MRP resist rev inactive, CYP2C19 inhib 63 and MRP-1 activ inactive.
For CC(NC(=O)c1ccccc1O)c1ccccc1 (stereo unspecified) the results were CYP2C9 activ inactive, CYP2C19 act inactive, CYP2C9 inhib inactive, MRP resist rev inactive, CYP2C19 inhib 58 and MRP-1 activ inactive.
`CCN(CC)c1cnn(C/C(=N\OC)c2ccc(Cl)cc2)c(=O)c1Br` gave CYP2C9 activ inactive, CYP2C19 act inactive, CYP2C9 inhib 94, MRP resist rev inactive, CYP2C19 inhib 97 and MRP-1 activ inactive.
For O=c1cc(-c2ccccc2Cl)oc2c(Br)ccc(O)c12 the results were MRP-1 activ inactive.
Screening COc1ccccc1-n1c(SCC(=O)Nc2cccc(C)c2)nc2c(c1=O)SCC2 returned CYP2C9 activ inactive, CYP2C19 act inactive, CYP2C9 inhib 74, MRP resist rev inactive, CYP2C19 inhib 83 and MRP-1 activ inactive.
Screening Cc1ccc(C(=O)COC(=O)CCCC(=O)Nc2cc(C(F)(F)F)ccc2Cl)cc1C returned MRP-1 activ inactive.
`CC1Cc2nc(SCC(=O)NC3CCCCC3)n(C)c(=O)c2S1` (stereo unspecified) gave CYP2C9 activ inactive, CYP2C19 act inactive, CYP2C9 inhib inactive, CYP2C19 inhib inactive and MRP-1 activ inactive.
For O=C(NCc1ccco1)C(c1ccncc1)N(CCC1=CCCCC1)C(=O)Cn1nnc2ccccc21 (stereo unspecified) the results were CYP2C9 activ inactive, CYP2C19 act inactive, CYP2C9 inhib 62, MRP resist rev inactive, CYP2C19 inhib 51 and MRP-1 activ inactive.
COC(=O)C1=C(C)N=C2SC(C)C(=O)N2C1/C=C/c1ccccc1OC (stereo unspecified) was read as CYP2C9 activ inactive, CYP2C19 act inactive, CYP2C9 inhib 62.8, CYP2C19 inhib 81.3 and MRP-1 activ inactive.
`O=C(Nc1ccccc1)c1sc2cc(C(F)(F)F)cnc2c1-c1cccs1` gave CYP2C9 activ inactive, CYP2C19 act inactive, CYP2C9 inhib 74, MRP resist rev inactive, CYP2C19 inhib 52 and MRP-1 activ inactive.
Cc1cc(NC(=O)COC(=O)c2cc(S(=O)(=O)N3CCOCC3)ccc2N2CCCCC2)no1 was read as CYP2C9 activ inactive, CYP2C19 act inactive, CYP2C9 inhib inactive, MRP resist rev inactive, CYP2C19 inhib inactive and MRP-1 activ inactive.
COc1cc2cc(C(=O)O)[nH]c2c(OC)c1OC was read as CYP2C9 activ inactive, CYP2C19 act inactive, CYP2C9 inhib inactive, MRP resist rev inactive, CYP2C19 inhib inactive and MRP-1 activ inactive.
Cc1ccc(NC(=S)N2CCOCC2)c(C)c1 was read as CYP2C9 activ inactive, CYP2C19 act inactive, CYP2C9 inhib inactive, CYP2C19 inhib inactive and MRP-1 activ inactive.
For CCc1ccc(N2CC(C(=O)Nc3ccc(C)c(S(=O)(=O)N4CCOCC4)c3)CC2=O)cc1 (stereo unspecified) the results were CYP2C9 activ inactive, CYP2C19 act inactive, CYP2C9 inhib 99.9, CYP2C19 inhib 89.8 and MRP-1 activ inactive.
Screening CC(C)(C)c1ccc(CNc2ccc([N+](=O)[O-])cn2)cc1 returned MRP-1 activ inactive.
`CCCOC(=O)C1=C(C)NC2=C(C(=O)CC(C)(C)C2)C1c1cccnc1` (stereo unspecified) gave MRP-1 activ inactive.
CCN1CCc2c(C#N)c(N3CCCCC3)nc(NCc3ccccc3)c2C1 was read as CYP2C9 activ inactive, CYP2C19 act inactive, CYP2C9 inhib 70, MRP resist rev inactive, CYP2C19 inhib inactive and MRP-1 activ inactive.
`CCOC(=O)CC(=O)CSc1nc(-c2cccnc2)ccc1C#N` gave CYP2C9 activ inactive, CYP2C19 act inactive, CYP2C9 inhib inactive, MRP resist rev inactive, CYP2C19 inhib inactive and MRP-1 activ inactive.
Screening CCCOc1cccc(C(=O)Nc2cc(NC(=O)c3ccco3)ccc2OC)c1 returned CYP2C9 activ inactive, CYP2C19 act inactive, CYP2C9 inhib inactive, CYP2C19 inhib 71 and MRP-1 activ inactive.
For COc1ccc(N2CC(C)Cn3c2nc2c3c(=O)[nH]c(=O)n2C)cc1 (stereo unspecified) the results were CYP2C9 activ inactive, CYP2C19 act inactive, CYP2C9 inhib inactive, MRP resist rev inactive, CYP2C19 inhib inactive and MRP-1 activ inactive.
For CCCC(c1nnnn1C1CCCCC1)N1CCN(C2CCCC2)CC1 (stereo unspecified) the results were CYP2C9 activ inactive, CYP2C19 act inactive, CYP2C9 inhib inactive, MRP resist rev inactive, CYP2C19 inhib 71.5 and MRP-1 activ inactive.
`COc1ccc(N(C(=O)c2ccc(Br)o2)C2C=CS(=O)(=O)C2)cc1` (stereo unspecified) gave CYP2C9 activ inactive, CYP2C19 act inactive, CYP2C9 inhib inactive, CYP2C19 inhib inactive and MRP-1 activ inactive.

Assay outcomes: PubChem BioAssay, several laboratories
